Measurements published in the supplement of paper PMC12532568.
Where a name gives a salt, the structure may show the parent alone.

System: Danio rerio larvae Tg(actc1b:ZsGreen-LC3), 3 dpf
Assay: LC3 puncta relative area vs vehicle, without NH4Cl (log2 fold change); higher = more autophagosomes
Conditions: 10 µM; treatment time 16 h; NH4Cl: none
Procedure: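 Transgenic Tg(actc1b:ZsGreen-map1lc3) zebrafish larvae (2 dpf) were treated for 16 h with Tocris library compounds at 10 µM (n = 12 larvae per compound). Skeletal-muscle LC3 puncta area relative to body area was measured by high-content confocal imaging before and after 4 h of 100 mM NH4Cl (autophagic flux), normalised to vehicle (DMSO), and reported as log2 fold change.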

Row | Compound | LC3 puncta (log2)
1 | CC1=NN(c2ccccc2)C(=O)C1 [Edaravone] | 0.377
2 | Fc1ccc(C(c2ccc(F)cc2)N2CCN(C/C=C/c3ccccc3)CC2)cc1 [Flunarizine dihydrochloride] | 0.219
3 | O=C(O)c1cc(=O)c2c(Cl)cc(Cl)cc2[nH]1 [5,7-Dichlorokynurenic acid] | -0.0706
4 | CN(C)CCCCSC(=N)N | 0.222
5 | COCCOC(=O)C1=C(C)NC(C)=C(C(=O)OC(C)C)C1c1cccc([N+](=O)[O-])c1 (stereo not given) [Nimodipine] | 0.31
6 | O=C(O)c1cccnc1C(=O)O [Quinolinic acid] | 0.278
7 | O=C(/C=C/c1ccc(O)c(O)c1)O[C@H](Cc1ccc(O)c(O)c1)C(=O)O [Rosmarinic acid] | 0.0606
8 | O=C(O)CC/C=C\C[C@H]1CO[C@@H](c2ccccc2Cl)O[C@H]1c1ccccc1O | -0.249
9 | Cc1ccc(OCC(O)C(C)NC(C)C)c2c1CCC2 (stereo not given) [ICI 118,551 hydrochloride] | -0.0345
10 | CCN(CC)CCOCCOC(=O)C1(c2ccccc2)CCCC1 [Carbetapentane citrate] | -0.0165
11 | CCOC(=O)C1=C(C)NC(C)=C(C(=O)OC)C1c1cccc([N+](=O)[O-])c1 (stereo not given) [Nitrendipine] | 0.107
12 | NC(C(=O)O)c1cc(O)cc(O)c1 (racemic) | 0.194
13 | CC(CCc1ccc(O)cc1)NCCc1ccc(O)c(O)c1 (stereo not given) [Dobutamine hydrochloride] | -0.094
14 | O=C(O)C=C1CCCc2ccccc2C1O (stereo not given) | 0.299
15 | O=C1CN(/N=C/c2ccc(-c3ccc([N+](=O)[O-])cc3)o2)C(=O)N1 [Dantrolene, sodium salt] | 0.18
16 | O=C1CC2(CCCC2)CC(=O)N1CCNCC1COc2ccccc2O1 (stereo not given) | 0.301
17 | NC(=O)Nc1sc(-c2ccc(F)cc2)cc1C(N)=O | 0.302
18 | COc1ccc2[nH]c(I)c(CCNC(C)=O)c2c1 [2-Iodomelatonin] | 0.515
19 | N[C@H]1CCN(O)C1=O | 0.0498
20 | CCc1nc(N)nc(N)c1-c1ccc(Cl)cc1 [Pyrimethamine] | 0.169

Row | Compound | LC3 puncta (log2)
21 | NS(=O)(=O)c1cccc2c1c([N+](=O)[O-])cc1nc(O)c(O)nc12 | 0.286
22 | COC(=O)/C=C/c1cc(O)ccc1O [Methyl 2,5-dihydroxycinnamate] | 0.0626
23 | CC(C)Oc1ccc2c(=O)c3cc(C(=O)O)ccc3oc2c1 | 0.473
24 | Nc1nc2ccc(OC(F)(F)F)cc2s1 [Riluzole] | 0.289
25 | Brc1c(NC2=NCCN2)ccc2nccnc12 | 0.438
26 | N=C(N)S/C=C\C(=O)O [ZAPA sulfate] | 0.0963
27 | CC(=O)N1CCN(C)CC1 [1-Acetyl-4-methylpiperazine hydrochloride] | 0.18
28 | Clc1cccc(Nc2nnc(-c3ccccc3)c3ccccc23)c1 | 0.29
29 | CCCCCCN(CCCCCC)C(=O)Cc1c(-c2ccc(F)cc2)[nH]c2ccccc12 | 0.084
30 | N[C@H](C(=O)O)c1cc(O)cc(O)c1 | 0.537
31 | CN(C)CCCn1cc(C2=C(c3c[nH]c4ccccc34)C(=O)NC2=O)c2ccccc21 | 0.584
32 | Cc1ccc(/C(=C\CN2CCCC2)c2ccccn2)cc1 [trans-Triprolidine hydrochloride] | -0.298
33 | O=C(NCCN1CCCCC1)c1ccc(I)cc1 [N-[2-(Piperidinylamino)ethyl]-4-iodobenzamide] | 0.492
34 | COc1cc(N)c(Cl)cc1C(=O)OCCCN1CCCCC1 | -0.0084
35 | OCCN(CCO)c1nc(N2CCCCC2)c2nc(N(CCO)CCO)nc(N3CCCCC3)c2n1 [Dipyridamole] | -0.714
36 | N=C(N)SCCc1c[nH]cn1 [Imetit dihydrobromide] | 0.595
37 | NC(N)=Nc1ccc(Cl)cc1 [4-Chlorophenylguanidine hydrochloride] | -0.45
38 | COc1cc2c(CCNC(C)=O)c[nH]c2cc1Cl [6-Chloromelatonin] | -0.363
39 | CC(N)(Cc1ccc(O)c(O)c1)C(=O)O (stereo not given) | 0.269
40 | CC(C)NC[C@H](O)COc1ccc(CC(N)=O)cc1 [(S)-(-)-Atenolol] | 0.12
